ChEMBL document CHEMBL3988442, “University of Dundee, Small-Polar-MMV Screening Library” (2021)
For some assays here: Results with a measured potency or affinity are listed apart.

Biological target: T1, Ubiquitin-activating enzyme e1, putative (Leishmania donovani (strain BPK282A1)) (UniProt E9BSI1)
T1 sequence (whole entry): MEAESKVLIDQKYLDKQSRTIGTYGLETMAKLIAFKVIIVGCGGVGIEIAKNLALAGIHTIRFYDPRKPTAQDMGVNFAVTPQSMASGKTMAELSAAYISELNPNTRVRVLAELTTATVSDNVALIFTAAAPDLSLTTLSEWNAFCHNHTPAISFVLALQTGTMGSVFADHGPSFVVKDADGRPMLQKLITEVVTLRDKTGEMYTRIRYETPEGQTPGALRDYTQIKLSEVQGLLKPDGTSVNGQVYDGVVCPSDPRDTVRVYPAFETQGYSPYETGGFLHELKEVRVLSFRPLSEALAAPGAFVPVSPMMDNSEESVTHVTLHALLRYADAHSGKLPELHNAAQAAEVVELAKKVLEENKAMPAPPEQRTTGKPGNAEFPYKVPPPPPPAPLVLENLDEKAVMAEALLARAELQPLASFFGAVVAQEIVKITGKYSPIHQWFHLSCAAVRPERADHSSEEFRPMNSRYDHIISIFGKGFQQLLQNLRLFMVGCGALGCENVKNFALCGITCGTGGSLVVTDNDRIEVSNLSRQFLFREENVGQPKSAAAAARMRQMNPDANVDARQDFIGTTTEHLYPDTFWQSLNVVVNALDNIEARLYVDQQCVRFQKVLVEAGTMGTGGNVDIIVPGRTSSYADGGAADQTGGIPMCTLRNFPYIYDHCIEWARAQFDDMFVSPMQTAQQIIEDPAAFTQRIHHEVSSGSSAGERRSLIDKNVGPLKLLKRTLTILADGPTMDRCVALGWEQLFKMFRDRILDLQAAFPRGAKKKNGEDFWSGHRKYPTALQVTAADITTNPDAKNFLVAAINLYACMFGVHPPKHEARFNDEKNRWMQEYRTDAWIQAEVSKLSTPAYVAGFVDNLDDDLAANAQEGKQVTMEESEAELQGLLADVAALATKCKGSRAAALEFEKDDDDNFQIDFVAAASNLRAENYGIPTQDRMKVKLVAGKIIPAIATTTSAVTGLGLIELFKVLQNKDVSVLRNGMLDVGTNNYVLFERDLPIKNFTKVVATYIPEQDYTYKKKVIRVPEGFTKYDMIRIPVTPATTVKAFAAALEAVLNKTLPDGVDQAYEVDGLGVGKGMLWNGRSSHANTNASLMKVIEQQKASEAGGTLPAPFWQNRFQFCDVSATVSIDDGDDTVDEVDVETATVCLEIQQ
Assay: Leishmania donovani Ubiquitin Activating Enzyme (LdE1)
Type: functional
Parameters: scale not given: direction of the effect not stated beside the values
Settings: 30 µM

SMILES	Percent Effect [%]
CN(C)CC1(O)CCN(S(=O)(=O)c2ccc(F)cc2)C1 (stereo not given)	20.3
CCc1noc(C(C)N2CCN(Cc3nc(C)c(C)o3)CC2)n1 (stereo not given)	0
CS(=O)(=O)CCC(=O)NC1(c2cccc(Br)c2)CC1	13.5
Fc1cccc(CN2CCC(c3n[nH]c4ncccc34)CC2)c1F	9.46
CN(C)C(=O)CN1CCC2(CCN(Cc3nccs3)CC2)C1=O	10.7
CCc1nnc2n1CCN(C(=O)C(C)COCc1ccccc1)C2 (stereo not given)	10.5
Cc1ccc(N2CC3(COCCN(Cc4cccnc4)C3)OCC2=O)s1 (stereo not given)	2.6
Cc1nc(C)n(CC2CN(Cc3cccnc3)CCO2)n1 (stereo not given)	21.1
COc1ccc(C2=CCN(C(=O)CN(C)CC(C)C#N)CC2)cc1 (stereo not given)	-12.7
CC(NC(=O)Cn1cccn1)c1ccc2c(c1)OCCCO2 (stereo not given)	28.6
CCn1cnnc1CNC(=O)N1CCN(Cc2ccccc2)CC1	26
NC(=O)Nc1cccc(Oc2ccccn2)c1	0
Cc1ccc(CN(Cc2ccccn2)C2CC(C)(C)NC(C)(C)C2)s1	-4.05
CC(C)c1nccn1CCCNC(=O)c1ccc(-c2cncnc2)nc1	8
Cc1nc(CN2CCN(CC(=O)Nc3c(C)cccc3C)CC2)no1	10.4
c1cnn(Cc2nnc(C3CCN(C4CCOCC4)CC3)n2C2CC2)c1	13.3
CCc1noc(CN2CCCC2c2noc(C3CC3)n2)n1 (stereo not given)	21.6
Fc1ccc(OCCCN2CCOC(Cn3cncn3)C2)cc1 (stereo not given)	-3.8
CS(=O)(=O)NCCCN1CCCCC1c1cc2ccccc2[nH]1 (stereo not given)	15.2
CCC1=N[C@@]2(CC[C@@H]3CN(Cc4ccc(Cl)cc4)C[C@@H]32)C(=O)N1	2.7

SMILES	Percent Effect [%]
NC(=O)C1(c2cnccn2)CCCN1Cc1cc2ccccc2o1 (stereo not given)	6.76
CS(=O)(=O)N1CCCCCC1C1CCN(c2ncccc2C#N)CC1 (stereo not given)	-5.26
CC(C)CN1Cc2c(C(=O)N(C)C)ncn2-c2ccccc2S1(=O)=O	5.41
CC(C)N1CCC(Cc2cncc(-c3ccccc3C(=O)O)n2)CC1	8
O=C(c1ccsc1)N1CC[C@H]2C[C@@H](c3nnc(C4CC4)o3)O[C@@H]2C1	7.79
Cn1nnc2c1C(COCC1CC1)CN(C(=O)Cc1ccsc1)C2 (stereo not given)	23.4
Cc1noc(C)c1CN1CC[C@@H](OCC2CC2)[C@@H](Cc2ccccc2)C1	13.3
Cc1ccc(CC2CCCN2CC(=O)NCc2ccccn2)cc1 (stereo not given)	-5.26
CCCC1CCCN(Cc2csc(-c3cnn(C)c3)n2)CC1 (stereo not given)	-5.26
COc1c(CNCC(O)c2cccc(F)c2)c(C(C)C)nn1C (stereo not given)	10.4
CC(NC(=O)NCCCO)c1ccc2c(c1)OCCO2 (stereo not given)	16.2
Cc1c(C2CCCN(C(=O)C3CC3)C2)n2c(nc1=O)CCC2 (stereo not given)	23
CCn1cc(CN2CCCn3nc(CCC(=O)NCCO)cc3C2)cn1	5.2
Fc1ccc2[nH]c(C3CCCN3CCc3ccccn3)nc2c1 (stereo not given)	8.22
O=C(CCc1cscn1)N1CCCC1c1noc(C2CC2)n1 (stereo not given)	16.2
CCn1c(CN2CCCN(C(=O)OC)CC2)nc2c(F)cccc21	15.8
Cc1nc(C)n(CC2CN(Cc3cccc(C(N)=O)c3)CCO2)n1 (stereo not given)	-5.41
O=C(C1CC(=O)N(C2CCCC2)C1)N1CCN(CCn2cccc2)CC1 (stereo not given)	13.3
CCN(Cc1nc2c(cnn2C)c(=O)[nH]1)c1ccc(OC)c(OC)c1	24.1
NC(=O)C1CCN(Cc2cccc(NC(=O)c3ccsc3)c2)CC1	2.67

Biological target: AMP-activated protein kinase, AMPK (Homo sapiens) (UniProt P54646+O43741+P54619+Q9UGJ0+Q9Y478+Q13131+Q9UGI9)
Assay: AMP-dependent Kinase enzyme assay. An in vitro enzyme assay that detects ADP turnover that is directly proportional to AMPK activity. This uses naive AMPK that is activated during the assay with MK-8722
Type: functional
Parameters: scale not given: direction of the effect not stated beside the values
Settings: 30 µM

SMILES	Percent Effect [%]
CN(C)CC1(O)CCN(S(=O)(=O)c2ccc(F)cc2)C1 (stereo not given)	6.17
CCc1noc(C(C)N2CCN(Cc3nc(C)c(C)o3)CC2)n1 (stereo not given)	6.83
CS(=O)(=O)CCC(=O)NC1(c2cccc(Br)c2)CC1	-4.94
Fc1cccc(CN2CCC(c3n[nH]c4ncccc34)CC2)c1F	25.8
CN(C)C(=O)CN1CCC2(CCN(Cc3nccs3)CC2)C1=O	0.545
CCc1nnc2n1CCN(C(=O)C(C)COCc1ccccc1)C2 (stereo not given)	0.611
Cc1ccc(N2CC3(COCCN(Cc4cccnc4)C3)OCC2=O)s1 (stereo not given)	20.6
Cc1nc(C)n(CC2CN(Cc3cccnc3)CCO2)n1 (stereo not given)	-7.06
COc1ccc(C2=CCN(C(=O)CN(C)CC(C)C#N)CC2)cc1 (stereo not given)	-4.45
CC(NC(=O)Cn1cccn1)c1ccc2c(c1)OCCCO2 (stereo not given)	20.8
CCn1cnnc1CNC(=O)N1CCN(Cc2ccccc2)CC1	-4.86
NC(=O)Nc1cccc(Oc2ccccn2)c1	11.3
Cc1ccc(CN(Cc2ccccn2)C2CC(C)(C)NC(C)(C)C2)s1	8.17
CC(C)c1nccn1CCCNC(=O)c1ccc(-c2cncnc2)nc1	-10.9
Cc1nc(CN2CCN(CC(=O)Nc3c(C)cccc3C)CC2)no1	-0.791
c1cnn(Cc2nnc(C3CCN(C4CCOCC4)CC3)n2C2CC2)c1	-7
CCc1noc(CN2CCCC2c2noc(C3CC3)n2)n1 (stereo not given)	-11.2
Fc1ccc(OCCCN2CCOC(Cn3cncn3)C2)cc1 (stereo not given)	6.98
CS(=O)(=O)NCCCN1CCCCC1c1cc2ccccc2[nH]1 (stereo not given)	-13
CCC1=N[C@@]2(CC[C@@H]3CN(Cc4ccc(Cl)cc4)C[C@@H]32)C(=O)N1	2.16

SMILES	Percent Effect [%]
NC(=O)C1(c2cnccn2)CCCN1Cc1cc2ccccc2o1 (stereo not given)	11.2
CS(=O)(=O)N1CCCCCC1C1CCN(c2ncccc2C#N)CC1 (stereo not given)	9.82
CC(C)CN1Cc2c(C(=O)N(C)C)ncn2-c2ccccc2S1(=O)=O	-2.12
CC(C)N1CCC(Cc2cncc(-c3ccccc3C(=O)O)n2)CC1	9.75
O=C(c1ccsc1)N1CC[C@H]2C[C@@H](c3nnc(C4CC4)o3)O[C@@H]2C1	1.35
Cn1nnc2c1C(COCC1CC1)CN(C(=O)Cc1ccsc1)C2 (stereo not given)	-3.67
Cc1noc(C)c1CN1CC[C@@H](OCC2CC2)[C@@H](Cc2ccccc2)C1	8.95
Cc1ccc(CC2CCCN2CC(=O)NCc2ccccn2)cc1 (stereo not given)	-11.2
CCCC1CCCN(Cc2csc(-c3cnn(C)c3)n2)CC1 (stereo not given)	-0.945
COc1c(CNCC(O)c2cccc(F)c2)c(C(C)C)nn1C (stereo not given)	-6.14
CC(NC(=O)NCCCO)c1ccc2c(c1)OCCO2 (stereo not given)	0.694
Cc1c(C2CCCN(C(=O)C3CC3)C2)n2c(nc1=O)CCC2 (stereo not given)	2.41
CCn1cc(CN2CCCn3nc(CCC(=O)NCCO)cc3C2)cn1	13.5
Fc1ccc2[nH]c(C3CCCN3CCc3ccccn3)nc2c1 (stereo not given)	-4.31
O=C(CCc1cscn1)N1CCCC1c1noc(C2CC2)n1 (stereo not given)	-11.8
CCn1c(CN2CCCN(C(=O)OC)CC2)nc2c(F)cccc21	-5.17
Cc1nc(C)n(CC2CN(Cc3cccc(C(N)=O)c3)CCO2)n1 (stereo not given)	5.74
O=C(C1CC(=O)N(C2CCCC2)C1)N1CCN(CCn2cccc2)CC1 (stereo not given)	-5.45
CCN(Cc1nc2c(cnn2C)c(=O)[nH]1)c1ccc(OC)c(OC)c1	14.9
NC(=O)C1CCN(Cc2cccc(NC(=O)c3ccsc3)c2)CC1	-1.03
